The values below come from PubChem BioAssay (NCI).

About 83,000 compounds went through this panel and 20% of them were active in at least one assay; those are over-represented in the sample as a whole.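 Single-dose data. Exposure time 48 hours. Values below 10 considered active.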 The source made the active and inactive calls.

One experiment deals with HS 578T breast. Description: NCI-60 one-dose screen, 48 h (100 = growth as untreated, 0 = no growth, -100 = all killed). Particulars: 10 µM unless noted.
In the case of `N#CC1=C(N)Oc2c(sc3c(F)cccc23)C1c1ccc(Cl)cc1` (stereo not given), the growth is 40.6% (inactive). Still for that read-out and setting: as for `O=C(Nc1ccc(/C=C2\SC(=O)N(Cc3ccc(OC(F)(F)F)cc3)C2=O)cc1)c1ccc(Cl)c([N+](=O)[O-])c1`, the figure is 72.1% (inactive); as for `C[C@@H](C(=O)O)c1ccc2c3cc(Cl)ccc3n(Cc3cc(=O)oc4ccc(Cl)cc34)c2c1`, 101% (inactive). With `Cn1c(=O)c2c(nc(Br)n2CC(=O)Nc2ccc(F)cc2)n(C)c1=O`, the growth is 100% (inactive).

As to `COC(=O)C(N)CSC(c1ccccc1)(c1ccccc1)c1ccccc1` (stereo not given), the growth is 21.5% (inactive). The same measure, in the same setting: as for `NS(=O)(=O)c1ccc(CCNC(=O)/C=C/c2ccc(Cl)cc2)cc1`, the figure is 98.2% (inactive). On to `C[C@H]1[C@H]2C3=CC[C@@H]4[C@@]5(C)C/C(=C/c6ccco6)C(=O)C(C)(C)[C@@H]5CC[C@@]4(C)[C@]3(C)CC[C@@]2(C(=O)N2CCOCC2)CC[C@@H]1C`, for which the growth is 77.9% (inactive). Same read-out and setting: the figure for `Cn1cc(-c2csc(-c3cn(CCN)c4ccc(F)cc34)n2)c2cccnc21` is 77.9% (inactive); for `O=C1/C(=C\c2ccco2)SC(=S)N1CCc1ccc(O)cc1` it is 99.5% (inactive). Turning to `COc1cccc(-c2nn(-c3ccccc3)cc2-c2ccnc(NCCNS(=O)(=O)c3ccccc3)c2)c1`, the growth is 46.7% (inactive). With `C[C@]12CC[C@@H]3c4ccc(O)cc4CC[C@H]3[C@@H]1C[C@H](O)[C@@H]2O`, the growth is 86.6% (inactive). Same read-out and setting: the figure for `COc1cc2c3c(c4c5ccccc5[nH]c4c2c(OC)c1OC)C(=O)N(O)C3=O` is 67.4% (inactive); for `Clc1cc(Cl)cc(Nc2ccc3c(OCCCN4CCOCC4)cccc3n2)c1` it is 35.9% (inactive); for `CCCCC[C@H]1C/C=C2/C(=O)C(Cl)=C[C@@H]2C/C=C\CCCC(=O)O1` it is 29.7% (inactive).

`Cn1c2ccccc2c2c3c(c4c5cccnc5[nH]c4c21)C(=O)N(O)C3=O`: the growth was 110% (inactive). Still for that read-out and setting: as for `O=C1CN(c2ccccc2)C(=O)C1C(=O)Nc1ccc(Cl)c(Cl)c1` (stereo not given), the figure is 32.8% [100 µM] (inactive).

In the case of `CCc1cccc(CC)c1NC(=O)c1sc2nc3c(cc2c1N)CCCC3`, the growth is 65.2% (inactive). Turning to `Cc1cccc2c1NC(=O)[C@@]21[C@H](C(=O)c2ccccc2)[C@]2(C(=O)Nc3ccccc32)[C@H]2CCCN21`, the growth was 16% [100 µM] (inactive).

Consider `C[C@H]1OC(=O)/C=C/[C@@H](O)[C@@H](O)CCCCCCCC[C@@H]1O`, for which the growth is 101% (inactive). `COc1cccc(-c2nn(-c3ccccc3)cc2-c2ccnc(NCCNS(=O)(=O)c3cccc(F)c3)c2)c1`: the growth was 40.2% (inactive).

Turning to `CC(=O)O[C@@H]1CCN2C(=O)N(C)c3ccccc3[C@@H]2C1`, the growth was 116% (inactive). As to `O=C1NC(c2ccc(Cl)c(Cl)c2)=C/C1=C\c1ccccc1`, the growth is 66.3% (inactive). The same measure, in the same setting: as for `COc1ccc(C2C(C#N)=C(N)Oc3c2sc2c(F)cccc32)cc1` (stereo not given), the figure is 42.4% (inactive).

`COC(=O)[C@]12CC[C@@H](C)[C@H](C)[C@@H]1C1=CC[C@@H]3[C@@]4(C)C(c5ncon5)=C[C@@](C)(CO)C4=CC[C@@]3(C)[C@]1(C)CC2`: the growth is 12.5% (inactive). Turning to `Cc1cc2nc3c4cc(Cl)ccc4n(CCN(C)C)c3nc2cc1C`, the growth is 45.5% (inactive). The same measure, in the same setting: the figure for `COc1cc2c(cc1-c1c(C)noc1C)ncc1nc(C3CC3)n([C@H](C)COC(F)F)c12` is 8.14% (active). Still for that read-out and setting: as for `CCCCC[C@H]1CC=C2C(=O)C(Cl)=C[C@@H]2CC=CCCCC(=O)O[C@@H](CCCCC)CC=C2C(=O)C(Cl)=C[C@@H]2CC=CCCCC(=O)O[C@@H](CCCCC)CC=C2C(=O)C(Cl)=C[C@@H]2CC=CCCCC(=O)O1`, the figure is 78% [8 µM] (inactive); as for `C=C(C)[C@@H]1CC[C@]2(C=O)CC[C@]3(C)[C@H](CC[C@@H]4[C@@]5(C)C/C(=C/c6cccnc6)C(=O)C(C)(C)[C@@H]5CC[C@]43C)[C@@H]12`, 87.4% (inactive).

On to `Cc1cc(N(CCNc2ccnc3cc(Cl)ccc23)Cc2ccco2)nc(Cl)n1`, for which the growth is 6.7% (active). Turning to `CSc1ccc(N(C)c2nc(C)nc3c2CCC3)cc1`, the growth is 29.8% (inactive).

Turning to `C=C(C)[C@@H]1CC[C@]2(C(=O)NNC(=O)c3cccnc3)CC[C@]3(C)[C@H](CC[C@@H]4[C@@]5(C)CCCNC(C)(C)[C@@H]5CC[C@]43C)[C@@H]12`, the growth was 67.3% (inactive).

The subject of another experiment is NCI/ADR-RES ovarian. The experiment is described as above. To be noted: 10 µM unless noted.
On to `O=C1c2ccccc2C(=Cc2ccccc2)c2ccccc21`, for which the growth was -64.4% (active). The same measure, in the same setting: the figure for `N#CC1=C(N)Oc2c(sc3c(F)cccc23)C1c1ccc(Cl)cc1` (stereo not given) is 14.4% (inactive); for `O=C(Nc1ccc(/C=C2\SC(=O)N(Cc3ccc(OC(F)(F)F)cc3)C2=O)cc1)c1ccc(Cl)c([N+](=O)[O-])c1` it is 73.6% (inactive); for `C[C@@H](C(=O)O)c1ccc2c3cc(Cl)ccc3n(Cc3cc(=O)oc4ccc(Cl)cc34)c2c1` it is 98.3% (inactive).

Consider `Cn1c(=O)c2c(nc(Br)n2CC(=O)Nc2ccc(F)cc2)n(C)c1=O`, for which the growth was 102% (inactive). Still for that read-out and setting: as for `COC(=O)C(N)CSC(c1ccccc1)(c1ccccc1)c1ccccc1` (stereo not given), the figure is 68.4% (inactive).

For the molecule `NS(=O)(=O)c1ccc(CCNC(=O)/C=C/c2ccc(Cl)cc2)cc1`, the growth is 103% (inactive). The same measure, in the same setting: the figure for `C[C@H]1[C@H]2C3=CC[C@@H]4[C@@]5(C)C/C(=C/c6ccco6)C(=O)C(C)(C)[C@@H]5CC[C@@]4(C)[C@]3(C)CC[C@@]2(C(=O)N2CCOCC2)CC[C@@H]1C` is 83.1% (inactive); for `COC1=C(Br)C(=O)C(OC)=C(Br)C1=O` it is 104% (inactive); for `Cn1cc(-c2csc(-c3cn(CCN)c4ccc(F)cc34)n2)c2cccnc21` it is 78.3% (inactive). The same measure, in the same setting: as for `O=C1/C(=C\c2ccco2)SC(=S)N1CCc1ccc(O)cc1`, the figure is 103% (inactive); as for `COc1cccc(-c2nn(-c3ccccc3)cc2-c2ccnc(NCCNS(=O)(=O)c3ccccc3)c2)c1`, 23.3% (inactive); as for `C[C@]12CC[C@@H]3c4ccc(O)cc4CC[C@H]3[C@@H]1C[C@H](O)[C@@H]2O`, 102% (inactive).

Consider `COc1cc2c3c(c4c5ccccc5[nH]c4c2c(OC)c1OC)C(=O)N(O)C3=O`, for which the growth is 43.8% (inactive). On the same count and under the same terms, as for `Clc1cc(Cl)cc(Nc2ccc3c(OCCCN4CCOCC4)cccc3n2)c1`, the figure is 60.9% (inactive); as for `C/C(=N/NC(N)=S)C(=O)O`, 65.3% (inactive). In the case of `CCCCC[C@H]1C/C=C2/C(=O)C(Cl)=C[C@@H]2C/C=C\CCCC(=O)O1`, the growth is 12.1% (inactive).

`Cn1c2ccccc2c2c3c(c4c5cccnc5[nH]c4c21)C(=O)N(O)C3=O`: the growth was 57.2% (inactive). Still for that read-out and setting: as for `O=C1CN(c2ccccc2)C(=O)C1C(=O)Nc1ccc(Cl)c(Cl)c1` (stereo not given), the figure is 21.6% [100 µM] (inactive); as for `CCc1cccc(CC)c1NC(=O)c1sc2nc3c(cc2c1N)CCCC3`, 45.3% (inactive); as for `Cc1cccc2c1NC(=O)[C@@]21[C@H](C(=O)c2ccccc2)[C@]2(C(=O)Nc3ccccc32)[C@H]2CCCN21`, 109% [100 µM] (inactive). Still for that read-out and setting: as for `C[C@H]1OC(=O)/C=C/[C@@H](O)[C@@H](O)CCCCCCCC[C@@H]1O`, the figure is 98.1% (inactive); as for `COc1cccc(-c2nn(-c3ccccc3)cc2-c2ccnc(NCCNS(=O)(=O)c3cccc(F)c3)c2)c1`, 22.1% (inactive); as for `CCCC(=O)N1CCCCC1CC` (stereo not given), 115% (inactive).

`CC(=O)O[C@@H]1CCN2C(=O)N(C)c3ccccc3[C@@H]2C1`: the growth is 104% (inactive). On to `O=C(/C=C\c1ccc2c(c1)OCO2)/C=C/c1ccc2c(c1)OCO2`, for which the growth was 92.1% (inactive). Turning to `O=C1NC(c2ccc(Cl)c(Cl)c2)=C/C1=C\c1ccccc1`, the growth was 83.7% (inactive).

Regarding `O=C1C=Cc2ncccc2C1=O`, the growth is 84% (inactive).

For `COc1ccc(C2C(C#N)=C(N)Oc3c2sc2c(F)cccc32)cc1` (stereo not given), the growth is 6.69% (active).

For `COC(=O)[C@]12CC[C@@H](C)[C@H](C)[C@@H]1C1=CC[C@@H]3[C@@]4(C)C(c5ncon5)=C[C@@](C)(CO)C4=CC[C@@]3(C)[C@]1(C)CC2`, the growth was 6.21% (active). With `Cc1cc2nc3c4cc(Cl)ccc4n(CCN(C)C)c3nc2cc1C`, the growth was 13.6% (inactive). On the same count and under the same terms, the figure for `COc1cc2c(cc1-c1c(C)noc1C)ncc1nc(C3CC3)n([C@H](C)COC(F)F)c12` is 40.1% (inactive). As to `CCCCC[C@H]1CC=C2C(=O)C(Cl)=C[C@@H]2CC=CCCCC(=O)O[C@@H](CCCCC)CC=C2C(=O)C(Cl)=C[C@@H]2CC=CCCCC(=O)O[C@@H](CCCCC)CC=C2C(=O)C(Cl)=C[C@@H]2CC=CCCCC(=O)O1`, the growth is 96.2% [8 µM] (inactive). Still for that read-out and setting: the figure for `NC(=O)[C@@H]1CC2CCC1C2` (stereo not given in full) is 121% (inactive); for `C=C(C)[C@@H]1CC[C@]2(C=O)CC[C@]3(C)[C@H](CC[C@@H]4[C@@]5(C)C/C(=C/c6cccnc6)C(=O)C(C)(C)[C@@H]5CC[C@]43C)[C@@H]12` it is 78.5% (inactive). The same measure, in the same setting: the figure for `Cc1cc(N(CCNc2ccnc3cc(Cl)ccc23)Cc2ccco2)nc(Cl)n1` is -4.64% (active); for `CN(C)c1ccc(N)c2ccccc12` it is 77.2% (inactive). For `CSc1ccc(N(C)c2nc(C)nc3c2CCC3)cc1`, the growth was 8.05% (active). Regarding `C=C(C)[C@@H]1CC[C@]2(C(=O)NNC(=O)c3cccnc3)CC[C@]3(C)[C@H](CC[C@@H]4[C@@]5(C)CCCNC(C)(C)[C@@H]5CC[C@]43C)[C@@H]12`, the growth is 90.5% (inactive).
